From PubChem BioAssay AID2669 (National Center for Advancing Translational Sciences (NCATS), 2010)
Inconclusive results are not listed. Active and inactive are the calls of the source. The call rests on the fitted dose curve; in most records, active means well fitted inhibition curve with a large enough effect; inconclusive means small, poorly fitted or top-dose-only effect, or effect the other way; inactive means flat fitted curve, though single readings scatter.

Assay: qHTS Assay Multiplex Screening to Identify Dual Action Probes in a Cell Model of Huntington: Cytoprotection (Protease relase)
Details: PC12 HttQ103 cells, Cytotox-Glo protease release, 40 h; series mostly up to 46.1 µM; activity change, negative = inhibition: at the top concentration
Source text: NIH Chemical Genomics Center [NCGC]
NIH Molecular Libraries Probe Production centers Network [MLPCN]
Assay Submitter (PI): Wei Zheng
Huntington's disease is a neurodegenerative disorder caused by a trinucleotide repeat expansion in Exon 1 of the Huntingtin gene. The CAG trinucleotide encodes glutamine and polyglutamine expansions cause cell death in selective areas of the brain. Huntington polyglutamine repeats have the tendency to form aggregates which are observable in later stages of the disease. The exact nature of the aggregates, whether toxic, protective, or insignificant, is unclear.
A stable PC12 cell line containing a gene fusion of Exon 1 of the Huntingtin gene linked to GFP under the control of the inducible ecdysone promoter were used as the cell-based model of Huntington Disease for high throughput screening. Exon 1 of the Huntingtin gene contained an expansion of 103 polyglutamines (Q103) which, when expressed, caused cell death and distinct, bright GFP aggregates. The amount of cell death and the size and intensity of GFP aggregates increased over time and induction level. In the primary screen, cell death were quantified with a measurement of ATP content in the cells. A maximal 40-50% of cell death was observed when the Huntington gene was induced in this cell line.
We optimized this assay in a homogeneous 1536 well format. A quantitative high throughput screen (qHTS) was conducted on the PC12 cells which were induced to express the toxic fusion construct. Small molecules which prevented cell death were considered hits, and were further studied. The present assay is an alternate assay for cytoprotection using Promega's Cytotox-Glo reagent.
PC12 cells stably containing a construct with an ecdysone inducible promoter expressing GFP fused to the exon 1 of HTTQ103 (Huntington protein which containing a 103 ployglutamine expansion) were used.
NCGC Assay Protocol Summary:
Sequence, Parameter, Description
1, Reagent, 5 uL 1500 cells/well 1536 TC treated White clear bottom plate
2, Compound, 23 nL Tebufenozide inducer (100 nM final) to all columns
3, Compound, 23 nL 40 uM to 0.5 nM Libraries
5, Reagent, 2 ul Promega's Cytotox-Glo assay reagent
6, Detector, 4 sec integration with a Viewlux Luminescent
Media consisted of phenol red free DMEM + 5% equine serum (Hyclone # SH30072.03 ), 5% supplemented Bovine Calf Serum (Hyclone # SH30074.03 ), 1x pen/strep, no G418

Row | Structure (SMILES) | activity change, negative = inhibition | Potency
1 | Cn1nnnc1Sc1ncnc2scc(-c3ccccc3S(C)(=O)=O)c12 | -11.7% (inactive) | –
2 | Cc1nnc(C)n1/N=C/c1cc(Br)cc(Br)c1O | 4.09% (inactive) | –
3 | Cn1nnnc1Sc1ncnc2scc(-c3ccsc3)c12 | – | 7.94 µM (active)
4 | O=c1c2ccccc2nnn1CSc1ncnc2ccccc12 | -15.1% (inactive) | –
5 | Cc1ccc(-n2ncc(Br)c(Br)c2=O)cc1 | – | 12.6 µM (active)
6 | CN(C)CCCSc1ccccc1NC(=O)/C=C\c1ccccc1 | – | 6.31 µM (active)
7 | C[C@]12CC[C@@H]3c4ccc(OC(=O)c5ccccc5)cc4CC[C@H]3[C@@H]1CC[C@@H]2O | 9.1% (inactive) | –
8 | Cn1nnnc1Sc1ncnc2scc(-c3cccc(Cl)c3)c12 | – | 11.2 µM (active)
9 | Cc1ccc(S(=O)(=O)CCc2nc3ccccc3n2CCC#N)cc1 | – | 25.1 µM (active)
10 | CCC(=O)O[C@]1(C(=O)CCl)[C@@H](C)C[C@H]2[C@@H]3CCC4=CC(=O)C=C[C@]4(C)[C@@]3(F)[C@@H](O)C[C@@]21C | 2.63% (inactive) | –
11 | CC(C(=O)O)c1ccc(N2Cc3ccccc3C2=O)cc1 (stereo not given) | – | 2.24 µM (active)
12 | COc1ccc(-c2[nH]ncc2-c2ccc3c(c2)OCCO3)c(O)c1 | – | 15.8 µM (active)
13 | Fc1ccc(N2CCN(c3ncnc4nc[nH]c34)CC2)cc1 | – | 4.47 µM (active)
14 | COc1ccc(NC(=O)c2sc(SC)nc2N)cc1 | – | 4.47 µM (active)
15 | COc1ccc(-c2csc3ncnc(Sc4nnnn4C)c23)cc1 | – | 11.2 µM (active)
16 | O=C(N/N=C/c1ccc(O)c(O)c1)c1ccc(CSc2cccc3cccnc23)cc1 | – | 8.91 µM (active)
17 | C[C@@H]1CNCCN1S(=O)(=O)c1cccc2cnccc12 | -1.89% (inactive) | –
18 | Cc1cc(NC(=O)CCS(=O)(=O)c2nc(-c3ccccc3)cc(C(F)(F)F)n2)no1 | 8.8% (inactive) | –
19 | Cn1nnnc1Sc1ncnc2scc(-c3ccccc3F)c12 | – | 12.6 µM (active)
20 | CC(=O)OCC1=C(C(=O)O)N2C(=O)[C@@H](NC(=O)Cc3cccs3)[C@H]2SC1 | 6.82% (inactive) | –

Row | Structure (SMILES) | activity change, negative = inhibition | Potency
21 | C=CCC(=O)OCCCCCCOc1ccc(C(=O)O)cc1 | – | 1.41 µM (active)
22 | Cn1nnnc1Sc1ncnc2scc(-c3ccc4c(=O)ccoc4c3)c12 | – | 7.94 µM (active)
23 | Cn1nnnc1Sc1ncnc2scc(-c3ccccc3C(F)(F)F)c12 | – | 20 µM (active)
24 | O=C(CNc1ccc(Oc2ccccc2)cc1)N1CCOCC1 | – | 14.1 µM (active)
25 | Cn1nnnc1Sc1ncnc2scc(-c3ccccc3Cl)c12 | – | 15.8 µM (active)
26 | COc1ccc(C2=Nc3cc(C)ccc3OC2)cc1 | – | 11.2 µM (active)
27 | CCN(Cc1ccncc1)C(=O)c1cc(Br)cc(Br)c1O | -3.22% (inactive) | –
28 | C=CS(=O)(=O)c1ccc(Oc2ccc(S(=O)(=O)C=C)cc2)cc1 | – | 10 µM (active)
29 | CCC(=O)OCCCCCCOc1ccc(C(=O)O)cc1 | – | 0.891 µM (active)
30 | Cn1nnnc1Sc1ncnc2scc(-c3ccc(C(=O)OC(C)(C)C)cc3)c12 | – | 14.1 µM (active)
31 | COc1c(F)c(F)c(C(=O)Nc2ccc3oc(-c4ccncc4)nc3c2)c(F)c1F | -1.81% (inactive) | –
32 | Cn1c(C(=O)N2CCN(c3ccc(Cl)cc3)CC2)cc2c(=O)[nH]c3ccccc3c21 | -0.354% (inactive) | –
33 | Cn1nnnc1Sc1ncnc2scc(-c3cnc(N)nc3)c12 | – | 11.2 µM (active)
34 | O=C(c1ccccc1)c1ccc2n1CCC2C(=O)O (stereo not given) | – | 3.98 µM (active)
35 | Cn1nnnc1Sc1ncnc2scc(-c3ccc(C#N)cc3)c12 | – | 8.91 µM (active)
36 | O=C(Nc1ccccc1)C1=C(O)CC(c2ccco2)CC1=Nc1ccccc1 (stereo not given) | -8.66% (inactive) | –
37 | O=C(Nc1ccc(Cl)cc1C(F)(F)F)C(Sc1cccc[n+]1[O-])c1ccccc1 (stereo not given) | 5.2% (inactive) | –
38 | O=[N+]([O-])c1ccc(O)c2ncccc12 | – | 22.4 µM (active)
39 | N#Cc1ccsc1NC(=O)CSc1ncnc2ccccc12 | 5.84% (inactive) | –
40 | CCOC(=O)N1CCN(C(=O)CSCC(=O)Nc2nc(-c3ccc(-c4ccccc4)cc3)cs2)CC1 | – | 3.16 µM (active)
